Source: PubChem BioAssay
ST2 inh: inhibitors of human ST2 (IL1RL1) binding to IL-33 | Q01638 | AlphaLISA ST2-Fc/biotin-IL-33 interaction, 1 h | inhibition, % for hits at 17 µM | 2.3% of 78,000 active; in the data active = inhibition above about 30%
Target sequence (Q01638 whole entry, looked up): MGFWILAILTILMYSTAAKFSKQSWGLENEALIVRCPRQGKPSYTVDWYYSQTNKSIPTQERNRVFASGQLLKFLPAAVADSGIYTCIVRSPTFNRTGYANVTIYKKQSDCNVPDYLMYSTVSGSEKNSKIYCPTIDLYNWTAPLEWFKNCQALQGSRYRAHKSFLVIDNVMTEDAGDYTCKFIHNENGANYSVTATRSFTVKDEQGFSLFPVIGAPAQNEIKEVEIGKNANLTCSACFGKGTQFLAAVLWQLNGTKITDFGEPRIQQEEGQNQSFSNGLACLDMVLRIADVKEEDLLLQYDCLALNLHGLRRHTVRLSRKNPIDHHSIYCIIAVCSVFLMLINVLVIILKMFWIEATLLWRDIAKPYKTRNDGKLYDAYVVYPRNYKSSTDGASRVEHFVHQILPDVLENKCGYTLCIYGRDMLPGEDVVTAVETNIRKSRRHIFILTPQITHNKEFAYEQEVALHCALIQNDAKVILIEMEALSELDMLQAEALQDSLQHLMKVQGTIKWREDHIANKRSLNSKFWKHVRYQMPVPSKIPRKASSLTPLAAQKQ
* marks the source's active call; other numbers are inactive results; i = inactive; ! = not confirmed by another sample. Only a selection was taken, and hits are over-represented in it overall.

SMILES	ST2 inh
COc1ccccc1C1C2=C(CCCC2=O)Nc2nc(SC)[nH]c(=O)c21 (centres undefined)	i
CC(=O)Nc1ccc(S(=O)(=O)NCc2ccccc2)cc1	i
Cc1ccc(NC(=O)COc2ccc(C)cc2)cc1	i
O/N=C\c1c(O)c(Br)cc2oc3c(c12)CCCC3	38%*
Cn1c(=O)c2nc(-c3ccc(Br)cc3)oc2c2ccccc21	i
c1ccc(CN2CC[C@H](c3nnc(-c4cccnc4)o3)C2)cc1	34%*
CC1=C(C(=O)OCc2ccccc2)C(c2cccc(Cl)c2)C(C#N)=C(N)O1 (centres undefined)	i
O=C(NC1CCCCC1)C(NS(=O)(=O)c1cccs1)c1ccccc1 (centres undefined)	i
COc1ccc2oc(=Nc3ccccc3OC)c(C(N)=O)cc2c1	i
CC1(C)CC(NC2CC(C)(C)NC(C)(C)C2)CC(C)(C)N1	i
CCc1ccc(OC(=O)Cn2cnc3sc4c(c3c2=O)CCCC4)cc1	i
COc1ccc(CC(=O)NCC2CCCN(C(=O)c3cn4c(C)cccc4n3)C2)cc1 (centres undefined)	i
CCOC(=O)C1(CCOC)CCN(Cc2ccc(N(C)c3ccccc3)cc2)CC1	i
CS(=O)(=O)Nc1nc2ccc(Cl)cc2s1	i
CC(=O)c1cccc(NC(=O)C(Cl)Cl)c1	i
OCC(Br)C12CC3CC(CC(C3)C1)C2 (centres undefined)	i
O=c1/c(=C\c2ccc(-c3ccccc3[N+](=O)[O-])o2)sc2nc3ccccc3n12	i
CCOC(=O)c1c(NC(=O)C(C)Sc2c[nH]c3ccccc23)sc2c1CCCC2 (centres undefined)	i
COc1ccc(-c2ccc(/C=C3\C(=O)N(c4cccc(Cl)c4)N=C3C)o2)cc1[N+](=O)[O-]	49%*
COc1cc(OC)cc(C(=O)Nc2ccc(Nc3nc(C)cc(N(C)C)n3)cc2)c1	i
CCOC(=O)C(C)(C)Sc1nc2c(c(=O)n1-c1ccc(Cl)cc1)SCC2	i
COC(=O)c1cccnc1-n1c(=O)[nH]c2ncccc2c1=O	i
O=C(O)C1C2C=CC3(CN(c4cccc([N+](=O)[O-])c4)C(=O)C13)O2 (centres undefined)	i
CNC(=O)CN(c1ccccc1OC)S(C)(=O)=O	i
COc1ccc(Nc2nc(Nc3ccc(OC)cc3)c([N+](=O)[O-])cc2[N+](=O)[O-])cc1	i
SMILES	ST2 inh
Cc1cccc(N(CC(=O)Nc2ccc(F)cc2)S(=O)(=O)c2ccccc2)c1C	38%*
CN(C)c1ccc(NC(=O)CCC2CCCCC2)cc1	67%*
Cc1ccc(S(=O)(=O)Nc2cccc(-c3cn4ccccc4n3)c2)c(C)c1	i
CCCc1nc(C(=O)N2C[C@@H](N)C[C@H]2C(=O)NC(C)C)cs1	i
CC(=O)c1cc(C#N)c(SCc2c(F)cccc2Cl)nc1C	i
CCOc1ccc(C2C(=O)c3ccccc3C2=O)cc1	i
CCC(C)NC(=O)C1(C)CCC(=O)N1Cc1ccc(F)cc1Cl (centres undefined)	i
CN1c2ccccc2N(C)C1c1ccc2c(c1)OCO2	i
Cc1cccc(N2CCN(Cc3cc4c(cc3[N+](=O)[O-])OCO4)CC2)c1C	37%*
CCNC(=O)N1CC[C@H]2CC(=O)N(CCN3CCNC3=O)CC[C@H]2C1	i
Cc1ccc(Cl)cc1NS(=O)(=O)c1cccc2nonc12	i
Cc1c(CC(Cl)(Cl)Cl)c2c(n1O)CC(C)(C)CC2=O	i
CC1=CC[C@@H]2CN(C(=O)CCn3cncn3)C[C@@H]2C1	i
CC1C(=O)C(C)C(c2ccc(N(C)C)cc2)NC1c1ccc(N(C)C)cc1 (centres undefined)	36%*!
COc1cccc(-c2ccccc2NC(=O)C2CCN(Cc3ccc4nonc4c3)CC2)c1	i
Cc1ccc(C)c(N2CCN(C(=O)c3ccc(Cn4c(=O)[nH]c5ccsc5c4=O)cc3)CC2)c1	i
O=C(c1ccc2c(c1)C1C=CCC1C(c1ccc([N+](=O)[O-])cc1)N2)N1CCCC1 (centres undefined)	40%*
CCOc1ccccc1CNC(=O)CN1C(=O)C(CC)=C(c2ccc(OC)cc2)S1(=O)=O	i
COc1ccc(C2(CNC(=O)c3ccc([N+](=O)[O-])cc3)CCCC2)cc1	i
Cc1ccccc1C1(CC(=O)N(C)Cc2ccccc2)CC(=O)N(Cc2cccnc2)C1=O (centres undefined)	i
Cc1nc2ccc(NC(=O)N3CCN(c4ccccc4)CC3)cc2nc1C	i
COc1ccc(Cl)cc1/C=C1/NC(=O)NC1=O	i
Nc1nc(-c2ccc(F)c(F)c2)cs1	i
COc1cccc(NC(=O)CN(c2ccc(Cl)c(Cl)c2)S(C)(=O)=O)c1	96%*
CC(=O)Nc1ccc(S(=O)(=O)Nc2ccc(C(F)(F)F)cc2[N+](=O)[O-])cc1	i
SMILES	ST2 inh
NCCc1cc(N2CCC(N3CCC(O)CC3)CC2)ncn1	i
Cc1c(CN2CCC3(CC2)C(=O)NCCN3C)[nH]c2c(C)cccc12	30%*
Cc1ccc(N2C(=O)CC(Sc3ncn[nH]3)C2=O)cc1C (centres undefined)	36%*
COC(=O)[C@@H]1Cc2ncn(C)c2CN1Cc1ccc(C(F)(F)F)cc1	i
O=C(NCCCNc1ccc([N+](=O)[O-])cc1)c1cc2ccccc2o1	i
CC1=C(C(N)=O)C(c2ccncc2)n2nc(SCc3ccccc3Cl)nc2N1 (centres undefined)	i
Cc1cc(C)c2c3c(sc2n1)C1(CCN(C(=O)c2ccccc2)CC1)C(C#N)=C(N)O3	i
